PubChem BioAssay (NCI)
About 83,000 compounds went through this panel and 20% of them were active in at least one assay; those are over-represented in the sample as a whole.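 Growth was measured after 48 h exposure to one concentration of compound in 96-well plates. Values under 10 count as active.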 The source made the active and inactive calls.

Assays:
Experiment in all cases: NCI-60 one-dose screen, 48 h (100 = growth as untreated, 0 = no growth, -100 = all killed)
Conditions in all cases: 10 µM unless noted
[1] = test system: SR leukemia
[2] = test system: RPMI-8226 leukemia
[3] = test system: OVCAR-8 ovarian
[4] = test system: OVCAR-5 ovarian
[5] = test system: OVCAR-4 ovarian
[6] = test system: SK-OV-3 ovarian
[7] = test system: IGROV1 ovarian
[8] = test system: OVCAR-3 ovarian
[9] = test system: HS 578T breast
[10] = test system: NCI/ADR-RES ovarian
[11] = test system: T-47D breast
[12] = test system: BT-549 breast
[13] = test system: MDA-MB-435 melanoma
[14] = test system: SW-620 colon
[15] = test system: MCF7 breast
[16] = test system: HCT-116 colon
[17] = test system: HCC-2998 colon
[18] = test system: MDA-MB-468 breast
[19] = test system: KM12 colon

Measured: growth

COc1sc(/C=N/NC(=O)c2[nH]c3ccc(Br)cc3c2-c2ccccc2)cc1Br
inactive: [3] 12% | [5] 41.9% | [6] 40.2% | [7] 11.8% | [9] 20.7% | [11] 62%
active: [1] 4.82% | [2] 9.25% | [4] 0.79% | [8] -0.827% | [10] -64.9% | [12] -29.1% | [13] -26.5% | [14] 6.77% | [15] 4.42% | [16] -5.78% | [17] 8.54% | [18] -14.5%

C=CCn1c(O)c(N=Nc2nc(-c3cc4ccccc4oc3=O)cs2)c2ccccc21
inactive: [1] 16.2% | [2] 106% | [3] 80.9% | [4] 18.6% | [5] 80.9% | [6] 112% | [7] 23.9% | [8] 49.3% | [9] 27.5% | [10] 91.6% | [11] 88.8% | [12] 67.3% | [13] 98.5% | [15] 33.4% | [16] 39.3% | [17] 78.4% | [19] 79.4%

Cc1ccccc1Nc1nnc(-c2c[nH]c3ccccc23)o1
inactive: [1] 15.5% | [3] 18.9% | [4] 33.4% | [5] 79.9% | [6] 17.6% | [7] 20.8% | [11] 39.7% | [12] 17.7% | [14] 19.6% | [15] 21.8% | [16] 19.3% | [17] 11.3%
active: [2] 7.25% | [8] 7.3% | [9] -2.08% | [10] -20.2% | [13] -47.2% | [18] -35.5%

Cc1ccc(/C=C/C(=O)c2ccc(S(=O)(=O)NCCNc3nc(N(C)C)nc(N4CCOCC4)n3)cc2)cc1
active: [1] -36.4% | [2] -15.6% | [15] 7.32% | [16] -21.6%
inactive: [3] 88.8% | [4] 97.6% | [5] 91.6% | [6] 90.5% | [7] 102% | [8] 109% | [9] 97.9% | [10] 86.2% | [11] 69.6% | [12] 97.3% | [13] 74.8% | [14] 29.1% | [17] 114% | [18] 67.3%

O=C1Nc2cc(-c3ccc(NS(=O)(=O)c4ccc(F)c(Cl)c4)cc3)ccc2/C1=C/c1ccc[nH]1
active: [1] 6.77%
inactive: [2] 21.4% | [3] 34.9% | [4] 19.7% | [5] 26.4% | [6] 39.6% | [7] 45.9% | [8] 56.9% | [9] 45.6% | [10] 29.7% | [11] 14.7% | [12] 19.7% | [13] 55.1% | [14] 33.9% | [16] 12% | [17] 17.1% | [19] 13.6%

CCCCCCCCCc1ccc(C(=O)Nc2cc(C)ccc2C(=O)OC)cc1
inactive: [1] 90.1% | [2] 81.6% | [3] 110% | [4] 111% | [5] 94.5% | [6] 107% | [7] 118% | [8] 124% | [9] 106% | [10] 109% | [11] 99.1% | [12] 129% | [13] 105% | [14] 99.7% | [15] 91.2% | [16] 96.7% | [17] 122% | [18] 118%

CCCn1c(NC(=O)c2cccc(C(N)=O)c2)nc2cc(CN3CCCCC3)ccc21
inactive: [1] 41.5% | [2] 80.7% | [3] 117% | [4] 99% | [5] 90.2% | [6] 83.4% | [7] 88.5% | [8] 101% | [9] 119% | [10] 114% | [11] 86.6% | [13] 101% | [14] 113% | [15] 71.5% | [17] 116% | [18] 82.5%
active: [12] -10.8% | [16] 5.91%

COc1cc(/C=N/NC(=O)c2ccc(OCc3nc4ccc(Cl)cc4[nH]3)cc2)cc(OC)c1OC
inactive: [1] 33% | [3] 34.5% | [4] 76.3% | [5] 67.1% | [6] 97.7% | [7] 43.1% | [8] 55.7% | [9] 58.3% | [10] 80.6% | [12] 22.9% | [13] 37.7% | [14] 40.8% | [15] 18.3% | [16] 22.8% | [17] 61.2% | [18] 43.4%
active: [2] 2.76% | [11] 7.17%

O=C(CSc1nnc(-c2ccc(-c3nc4ccccc4[nH]3)cc2)o1)Nc1ccc(Cl)cc1
inactive: [4] 47.1% | [5] 45.1% | [6] 83.1% | [7] 44.4% | [8] 20.8% | [9] 63.1% | [10] 30% | [11] 23.8% | [13] 18.4% | [17] 59.6% | [18] 54.8%
active: [1] 2.31% | [2] 7.96% | [3] -18% | [12] -0.131% | [15] 7.43% | [16] 7.32%

Fc1ccc(F)c(CNc2nc(SCCN3CCOCC3)nc3c2cnn3CC(Cl)c2ccc(Br)cc2)c1 (stereo not given)
inactive: [3] 31.9% | [4] 63% | [5] 23.2% | [6] 47% | [7] 45.6% | [8] 45.2% | [9] 23.4% | [10] 22.8% | [11] 10.8% | [16] 16.8% | [17] 24.7%
active: [1] 0.635% | [2] 2.73% | [13] -13.3% | [14] -3.05% | [15] 2.55% | [19] 4.2% | [18] -22.9%

C#CCN(C)CCCOc1ccc(N(CC)C(=O)c2cc(C(C)C)c(O)cc2O)cc1Cl
active: [1] -34.3% | [2] -33.5% | [3] 2.93% | [6] 7.75% | [7] 0.38% | [9] 9.36% | [10] -33.1% | [12] -8.72% | [13] -26.1% | [15] 0.137% | [16] -3.98% | [17] -78.2% | [19] -9.83% | [18] -46.8%
inactive: [4] 19.7% | [5] 26.1% | [8] 20.6% | [11] 10.1%

C[C@@H](Nc1c(C#N)cnc2ccc(-c3cnc4[nH]ncc4c3)cc12)c1ccccc1
inactive: [3] 24.4% | [4] 15.2% | [5] 36.9% | [6] 19.5% | [10] 17.7% | [11] 10.9% | [13] 22.4% | [14] 40.2% | [16] 20.2% | [17] 33.3% | [19] 30%
active: [1] -8.05% | [2] -1.82% | [7] -60.6% | [8] 3.49% | [9] -19.5% | [15] -27.9% | [18] -70.1%

CN1CCN(C(=O)Oc2cc3c(c4ccccc24)[C@H](CCl)CN3C(=O)c2cc3cc(OCCCN4CCC4)ccc3[nH]2)[C@@H]2CSSC[C@H]21
inactive: [5] 12.5%
active: [1] 5.86% | [2] -23.6% | [3] -32.4% | [4] -18.1% | [6] -13.2% | [7] 2.74% | [8] 4.14% | [9] -12.2% | [10] -23.1% | [11] -5.44% | [13] -36.2% | [14] 4.87% | [15] -63.4% | [16] 1.54% | [17] -83.3% | [19] -40.5% | [18] -72.1%

CCN1C(=O)N(CC)C2NNC(Sc3c(C(=O)O)c4ccccc4n(CC(C)C)c3=O)=NC21 (stereo not given)
inactive: [1] 11.1% | [3] 11.8% | [4] 24.2% | [5] 67% | [6] 40.6% | [7] 20% | [11] 72.5% | [14] 30.5% | [17] 18.7% | [19] 21.4%
active: [2] 8.29% | [8] 4% | [9] -2.68% | [10] -27.6% | [13] -51% | [15] 8.53% | [16] 9.94% | [18] 7.22%

O=C(N/N=C/c1ccc(B(O)O)s1)c1[nH]c2ccc(Br)cc2c1-c1ccccc1
active: [1] -22.6% | [2] 0.974% | [3] -28.3% | [4] -97.6% | [5] -63.6% | [6] -86.7% | [7] -74.8% | [8] -47.1% | [9] -25.7% | [10] -33.9% | [11] -77% | [12] -76.2% | [13] -75.1% | [15] -67.1% | [16] -62.9% | [17] -97.7% | [19] -36.5% | [18] -95.9%

COc1ccc(NC(=O)CSc2nnc(-c3ccc(-c4nc5ccccc5[nH]4)cc3)o2)cc1
inactive: [1] 35.3% | [2] 18.4% | [4] 55.4% | [5] 38.3% | [6] 98.2% | [7] 35.6% | [8] 41.4% | [9] 45% | [10] 50.1% | [11] 78.6% | [13] 20.9% | [14] 11.4% | [15] 13.8% | [17] 92.7% | [19] 30.5% | [18] 86.5%
active: [3] -24.6% | [16] 2.37%
